Data published in ChEMBL document CHEMBL3433997, “St. Jude Leishmania screening dataset” (2016).

Assays:
Format in all cases: functional
[1] = molecular target: Solute carrier family 2, facilitated glucose transporter member 1 (Homo sapiens) (UniProt P11166); assay: ST_JUDE_LEISH: Cytotoxicity at 2uM final concentration against transgenic Leishmania Mexicana promastigotes LmGLUT1 that are glucose transport deficient and complemented with the human glucose transporter GLUT1. Activity is measured by DNA content using SYBR green in vitro
[2] = molecular target: Hexose transporter 1 (Plasmodium falciparum) (UniProt O97467); assay: ST_JUDE_LEISH: Cytotoxicity at 2uM final concentration against transgenic Leishmania Mexicana promastigotes LmPfHT that are glucose transport deficient and complemented with the Plasmodium falciparum hexose transporter. Activity is measured by DNA content using SYBR green in vitro
[3] = molecular target: Glucose transporter (Leishmania mexicana) (UniProt O61059); assay: ST_JUDE_LEISH: Cytotoxicity at 2uM final concentration against transgenic Leishmania Mexicana promastigotes LmGT2 that are glucose transport deficient and complemented with the L. Mexicana glucose transporter 2. Activity is measured by DNA content using SYBR green in vitro

Solute carrier family 2, facilitated glucose transporter member 1 (Homo sapiens), sequence (P11166 whole entry): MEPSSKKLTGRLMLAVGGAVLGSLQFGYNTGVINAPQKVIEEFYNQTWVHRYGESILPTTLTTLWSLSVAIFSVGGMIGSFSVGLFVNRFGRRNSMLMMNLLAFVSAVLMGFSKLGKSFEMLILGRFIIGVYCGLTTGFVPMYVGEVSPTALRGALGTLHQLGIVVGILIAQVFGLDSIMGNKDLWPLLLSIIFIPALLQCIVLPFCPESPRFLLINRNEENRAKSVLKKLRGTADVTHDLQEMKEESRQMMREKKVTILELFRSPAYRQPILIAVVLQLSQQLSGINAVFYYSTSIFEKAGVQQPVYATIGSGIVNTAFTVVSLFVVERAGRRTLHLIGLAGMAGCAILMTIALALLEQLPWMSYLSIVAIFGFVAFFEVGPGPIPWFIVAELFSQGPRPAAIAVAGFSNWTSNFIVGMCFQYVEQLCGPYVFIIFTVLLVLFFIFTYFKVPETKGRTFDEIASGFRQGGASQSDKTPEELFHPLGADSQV

Row | Structure (SMILES) | inhibition [1] [%] | inhibition [2] [%] | inhibition [3] [%]
1 | CCCOc1cc(OCCC)cc(-c2cc(=O)c3ccccc3[nH]2)c1 | 0.94 | 6.37 | 3.56
2 | Cc1cccc2nc(-c3ccc(-c4cccc(NC(=O)NCc5cccc(F)c5)c4)cc3)[nH]c12 | -0.32 | 0.88 | -1.06
3 | Cc1cc(N[C@@H](Cc2ccccc2)C(=O)Nc2ccccc2)nc(NCCc2cccs2)n1 | 4.14 | 2.39 | 1
4 | CCCCc1ccc(S(=O)(=O)Nc2ccc3c(c2)CCN(Cc2c[nH]c4cnccc24)CC3)cc1 | -1.78 | -0.79 | 5.76
5 | Cc1[nH]c(C)c(-c2ccc(C#Cc3ccc(F)cc3F)cc2)c(=O)c1Br | -0.29 | 1.21 | 0.22
6 | CC(=O)Nc1ccc(Cl)c(Cl)c1 | -0.84 | 0.05 | -0.72
7 | O=c1ccc2ccc(O)c(O)c2o1 | 7.05 | 5 | 4.39
8 | Cc1cccc2nc(-c3ccc(-c4cccc(CN5CCCC5CN)c4)cc3)[nH]c12 (stereo not drawn) | 1.08 | 1.46 | 1.07
9 | COc1cc(Cc2cnc(N)nc2N)cc(OC)c1OCCCCC(=O)O | -0.54 | 0.53 | 0.75
10 | FC(F)(F)c1ccc2[nH]c(-c3ccc(-c4cccc(CN5CCN(CCN6CCOCC6)CC5)c4)cc3)nc2c1 | 1.77 | 3.69 | 2.25
11 | CC1SC(=S)NC1C(=O)O (stereo not drawn) | -1.93 | 0.57 | 0.24
12 | Cc1cc(N2CCN(CC3CCN(C)CC3)CC2)nc(Nc2ccc(Br)cc2)n1 | 1.44 | 2.2 | 1.74
13 | CCC(C)(C)c1ccc(N2C(N)=NC(N)=NC2(C)C)cc1 | -2.05 | -1.28 | -2.78
14 | COc1ccc2nc(-c3cc(-c4ccc(NC(=O)CN5CCOCC5)cc4)cnc3N)[nH]c2c1 | 17.5 | 44.4 | 11.7
15 | O=C1Nc2cccc3c2C1(CCCCN1CCC(c2c[nH]c4cc(C(F)(F)F)ccc24)CC1)CCC3 (stereo not drawn) | 3.89 | 1.75 | 0.54
16 | CC(=O)c1ccc(N2CCN(CCC3(c4ccc(Cl)c(Cl)c4)COCN(C(=O)c4ccccc4)C3)CC2)cc1 (stereo not drawn) | 4.7 | 1.18 | -0.21
17 | Cc1cccc2nc(-c3ccc(-c4ccc(CN5CCN(C6CCN(C)CC6)CC5)cc4)s3)[nH]c12 | 0.65 | 1.2 | -2.96
18 | CC(C)(C)c1ccc(CN(C[C@@H](O)CNS(=O)(=O)c2cc(Cl)cc(Cl)c2)C(C)(C)C)cc1 | 0.82 | 0.36 | -0.02
19 | N=C(N)c1ccc2[nH]c(-c3cc4cc(C(=N)N)ccc4o3)cc2c1 | 2.26 | 2.36 | 1.58
20 | Nc1nc2c(c(=O)[nH]1)CN(S(=O)(=O)c1ccc(C(=O)N[C@@H](CCC(=O)O)C(=O)O)cc1)CC2 | -3.01 | -2.13 | -1.12
21 | Cc1ccccc1C1CCN(C2CCC(NC(=O)c3cc4cc(Cl)ccc4o3)CC2)CC1 (stereo not drawn) | 1.84 | 1.17 | 3.04
22 | C=CCn1c(Sc2ccc(C#N)c([N+](=O)[O-])c2)nnc1-c1ccc(OC)cc1 | 4.25 | 6.95 | 3.25
23 | CN(C)CCCOc1c(C(C)(C)C)cc(-c2cc(C(C)(C)C)c(OCCCN(C)C)c(C(C)(C)C)c2)cc1C(C)(C)C | 7.07 | 4.77 | 3.12
24 | CC1CN(c2cnn(C/C=C/c3ccc(NC(=O)c4ccc([N+](=O)[O-])cc4)cc3)c(=O)c2Cl)CC(C)N1 (stereo not drawn) | -0.1 | 1.74 | 0.18

Row | Structure (SMILES) | inhibition [1] [%] | inhibition [2] [%] | inhibition [3] [%]
25 | CCNC(=O)N1CCc2ccc(Oc3nc(NCc4ccccc4OC)ncc3C)cc2CC1 | 5.14 | 6.01 | 2.64
26 | Cc1nc(N)nc(N)c1OCCCOc1ccccc1Br | 46.9 | 61.8 | 43.6
27 | NC(=O)c1cccc(C(=O)Nc2cccc(-c3cccc(-c4nc5ccccc5[nH]4)c3)c2)c1 | 5.87 | 5.18 | 4.03
28 | Cc1noc(-c2ccccc2)c1NC(=O)N1CCN(CCCCCCNC(=O)/C=C/c2ccc(Cl)c(Cl)c2)CC1 | -2.35 | 0.35 | -1.3
29 | CCn1c(SCc2ccc(F)cc2)nc2sc3c(c2c1=O)CCN(C)C3 | -1.93 | 1.32 | 0.64
30 | COc1ccc2ncc(F)c(CCN3CC[C@@H](CNCc4cc(C)c5c(c4)OCCO5)C3)c2n1 | 7.09 | 8.46 | 5.39
31 | CN(C)c1ccc(C2(c3ccccc3)N=C(N)N(CCCc3ccccc3)C2=O)cc1 (stereo not drawn) | 3.64 | 3.4 | 0.65
32 | CCN(CC)CCN(Cc1ccc(-c2ccc(C(F)(F)F)cc2)cc1)C(=O)Cn1c(CCc2cc(F)ccc2F)nc(=O)c2ccccc21 | 1.25 | -1.65 | 1.58
33 | COc1cc(NC(=O)/C=C/c2ccc(-c3ccccc3)cc2)ccc1OCCN(C(C)C)C(C)C | 60.5 | 55.8 | 23.4
34 | COc1ccc(C=CC(=O)NC(=O)c2ccccc2OC(=O)c2ccccc2)cc1OC | 2.48 | 2.16 | 1.89
35 | N#CCCN1CCN(Cc2ccc(-c3cccc(-c4nc5cc(F)ccc5[nH]4)c3)cc2)CC1 | 2.61 | 2.18 | 3.17
36 | c1ccc(Nc2nc(-c3ccccn3)cs2)nc1 | -0.62 | 0.38 | -2.43
37 | Cc1cccc2nc(-c3ccc(-c4cccc(CNCc5cccc(N)c5)c4)s3)[nH]c12 | 2.48 | 1.7 | 2.35
38 | CC(C)Oc1cc2c(cc1NS(=O)(=O)c1ccc(-c3ccc(Cl)cc3)cc1F)CCN(C)CC2 | 1.27 | 0.75 | -0.15
39 | COc1ccc(CCN(C)CCOc2ccc(NC(=O)c3cc(SC)cc4c(=O)c5ccccc5[nH]c34)cc2)cc1OC | 4.06 | 3.15 | 2.82
40 | COc1ccc(CNCc2cccc(-c3cccc(-c4nc5ccccc5[nH]4)c3)c2)cc1 | 7.86 | 4.28 | 3.04
41 | CCc1ccc(CN2CCCCC(NC(=O)c3cc(-c4ccccc4F)cs3)C2)cc1 (stereo not drawn) | -2.71 | -0.89 | 1.12
42 | Cc1ccc(C)c(Sc2ccc(NC(=O)CN3CCN(C(=O)c4ccco4)CC3)cc2)c1 | 0.6 | 0.52 | 0.17
43 | Cc1nc(C)c(-c2ccc(Oc3ccc(OC(F)(F)F)cc3)cc2)c(OC(=O)c2ccccc2)c1Cl | 2.27 | 3.78 | 2.37
44 | Nc1ncc(-c2ccc(F)c(Cl)c2)c(N)n1 | 1.16 | 4.76 | 1.32
45 | O=C(/C=C/c1ccc(Cl)c(Cl)c1)NCCCCCN1CCCC(C(=O)Nc2cccc(Cl)c2)C1 (stereo not drawn) | 3.89 | 2.5 | 1.07
46 | c1ccc2c(c1)CN(CC1CC1)CC1(CCN(Cc3c[nH]c4cnccc34)CC1)O2 | -0.99 | 0.39 | 0.54
47 | O=S(=O)(NCCN1CCCC1)c1ccc(-c2ccc(CNCc3ccccc3)cc2)cc1F | 3.64 | 3.01 | 0.32
48 | COc1ccc2cc(C(C)NC3CCN(c4cccc(NC(=O)c5ccncc5)c4)CC3)ccc2c1 (stereo not drawn) | 0.03 | -0.06 | -1.47

Row | Structure (SMILES) | inhibition [1] [%] | inhibition [2] [%] | inhibition [3] [%]
49 | Cc1sc(N2CCN(C)CC2)nc1C(=O)Nc1ccc(F)cc1C(F)(F)F | 4.38 | 2.2 | 3.75
50 | O=C(Nc1cccc(-c2ccc(-c3nc4cc(F)ccc4[nH]3)cc2)c1)Nc1ccc(Cl)c(Cl)c1 | 5.5 | 2.93 | 5.84
51 | CC(C)(Cc1ccc(Cl)cc1)NCCCCCCNCCc1ccc(O)c(O)c1 | -0.5 | -2.96 | -1.18
52 | CCCNCc1ccc(-c2ccc(CN(Cc3cnc(C)cn3)C(=O)CC#N)cc2)nc1 | 1.8 | 1.17 | -1.49
53 | Cc1cccn2c(=O)c3cc(C(=O)NCCc4ccccc4)c(=N)n(CCCOC(C)C)c3nc12 | 8.75 | 6.64 | 2.98
54 | N#Cc1ccc2c(c1)CCN(CCC1CCC(NC(=O)/C=C/c3ccc(F)c4ccccc34)CC1)CC2 (stereo not drawn) | 16.1 | 20.9 | 11.4
55 | O=S(=O)(NCCN1CCCC1)c1ccc(-c2ccc(CNCc3ccc(F)cc3)cc2)s1 | 7.34 | 5.54 | 0.98
56 | COc1cccc(-c2cc3nc4c(c(NCCCn5ccnc5)n3n2)CCCC4)c1 | 2.73 | 5.03 | 2.77
57 | C[C@@H](CC1CCCCC1)NCc1cccc(NS(=O)(=O)c2ccc(O)c(-c3ccno3)c2)c1 | 10.7 | 8.37 | 14.5
58 | CC(C)C[C@@H](/C=N/NC(N)=O)NC(=O)[C@H](CC(C)C)NC(=O)[C@H](CC(C)C)NC(=O)OCc1ccccc1 | 5.02 | 6.9 | 4.41
59 | CS(=O)(=O)CCNCc1cccc(-c2cc3nccc(Nc4ccc(Oc5ccccc5)cc4)c3cc2Cl)c1 | -1.75 | 0.05 | -0.97
60 | CCN(CCCN1CCCCC1)c1nccc(Nc2ccc(Cl)cc2)n1 | 2.03 | 0.37 | 1.18
61 | COc1cc(Cc2cnc(N)nc2N)cc(OCCCCc2ccc([N+](=O)[O-])cc2)c1OC | -1.12 | -1.89 | 1.51
62 | Cc1[nH]c(C)c(-c2ccc(-c3ccccc3Cl)nc2)c(=O)c1Cl | 3.05 | 3.94 | 3.11
63 | CC(C)CC(NC(=O)c1cccc(OCCN2CCOCC2)c1)C(=O)NC(/C=N/NC(=O)c1ccccc1)CCc1ccccc1 (stereo not drawn) | 7.09 | 8.91 | 5.71
64 | COc1ccc(-c2cccc(NC(=O)c3ccc(C#N)cc3)c2)cc1CN1CCCN(C)CC1 | 3.34 | 2.59 | 0.9
65 | Cc1ccc2c(N/N=C/c3ccccc3[N+](=O)[O-])cc(C)nc2c1 | 2.06 | -5.28 | 1.01
66 | c1ccc(COc2ccnc(NCCCOc3cccc(CN4CCCCC4)c3)c2)cc1 | 1.52 | 1.04 | -0.05
67 | FC(F)(F)c1ccc(/C=C/c2cncnc2Nc2ccc3[nH]c(Cc4ccccc4)nc3c2)cc1 | 4.97 | 6.03 | 3.94
68 | COc1cc(Nc2ccnc3cc(-c4nccs4)ccc23)ccc1OCCCc1nc2ccccc2[nH]1 | 3.6 | 4.2 | 4.89
69 | CS(=O)(=O)Nc1cccc(-c2cnc3[nH]cc(-c4ccc(CN)cc4)c3c2)c1 | 4.62 | 4.04 | 3.33
70 | CCc1ccccc1N1CCN(CCCC(=O)c2ccc(NC(=O)c3cc(Cl)cc(Cl)c3)cc2)CC1 | 3.17 | 4.43 | 3.44
71 | Oc1cccc2ccc(Nc3ccccn3)nc12 | 0.94 | 2.29 | -0.77
